# Laboratory results reported in PubChem BioAssay (NCATS).
# Where “and” joins values, the source holds several entries; their conditions need not be identical. Identical values can stand only once. Results filed as inconclusive are left out. Where a call stands in place of a potency, no number is given. Calls of active or inactive are those of the source. Unless noted, calls follow the shape of the dose curve; as a rule, active = well fitted curve in the direction sought with a large enough effect; inconclusive = small, poorly fitted or top-dose-only effect, or another doubt; inactive = no such curve, though single readings can be large; an effect the other way counts as inactive or inconclusive.
# Columns and labels:
# [1] = Primary qHTS for inhibitors of nuclear receptor binding SET domain protein 2 (NSD2) in an isogenic RCH-ACV NSD2 p.E1099K mutant (9B) (AID 1645876); also: potency is read from the fitted curve at half-maximal effect; nearly all actives have a fitted effect of over 70% in size
# [2] = Primary qHTS for inhibitors of nuclear receptor binding SET domain protein 2 (NSD2) in an RCH-ACV wild type WT cells (2C) (AID 1645877); also: potency is read from the fitted curve at half-maximal effect; nearly all actives have a fitted effect of over 70% in size
# [3] = Primary qHTS for small molecule stabilizers of the endoplasmic reticulum resident proteome: Secreted ER Calcium Modulated Protein (SERCaMP) assay (AID 1508630)
# Outline: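 GLuc-SERCaMP-expressing SH-SY5Y cells, pretreated 16 h with compound, are challenged with thapsigargin to empty ER calcium stores; after 4 h, coelenterazine is added directly to the medium and luminescence is imaged.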
# [4] = molecular target: Glutathione peroxidase 1 (Homo sapiens) (UniProt P07203); test: Primary qHTS Assay for Inhibitors of Recombinant Selenoprotein Glutathione Peroxidase 1 (GPX1) (AID 1845191); also: nearly all actives have a fitted effect of over 65% in size
# Outline: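 GR-coupled assay: compounds preincubated 30 min at room temperature with GPX1, then reaction started with CHP; final 10 nM GPX1, 1 mM GSH, 0.5 mM CHP, 0.5 mM NADPH, 100 nM GR, 0.01% BSA, pH 7.5 Tris buffer. NADPH fluorescence (340/450 nm) read at 0 and 15 min.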
# [5] = AP1 Signaling Pathway (AID 357; active = well fitted curve in either direction with a large enough effect, not every such curve was filed as active); settings: ME-180 AP-1-bla reporter, EGF-induced, beta-lactamase ratio, 5 h
# Outline: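 AP-1-bla ME-180 cells with beta-lactamase reporter under AP-1 response element, stimulated with EC50 EGF; compounds titrated, 5 hours at 37 degrees Celsius. CCF4 read at 460/530 nm ratio; positive and negative modulators judged by AC50.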
# [6] = NFAT Signaling Pathway (AID 444; active = well fitted curve in either direction with a large enough effect, not every such curve was filed as active;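 also: carbachol stimulus at about its EC50 of 1 µM final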); settings: Jurkat NFAT-bla M1, carbachol, beta-lactamase ratio, 5 h
# Outline: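 Jurkat cells with NFAT-driven β-lactamase reporter and co-expressed M1 receptor, stimulated with carbachol (final 1 uM, ~EC50), compound titration, 5 h at 37 °C. CCF4 loaded 1 h at RT; 460/530 nm ratio gave %activity and AC50.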
# [7] = Stat Signaling Pathway (AID 446; active = well fitted curve in either direction with a large enough effect, not every such curve was filed as active;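 also: ME-180 cervical cancer cells given 40 pM IL-6 alongside compound; SIE-controlled beta-lactamase reporter measured as 460/530 nm FRET emission ratio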); settings: ME-180 SIE beta-lactamase reporter, IL-6 stimulated, 5 h
# Outline: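 Screening format detects activators and inhibitors alike: ME-180 SIE-bla cells stimulated at 40 pM IL-6 for 5 hrs with compound, then dual-emission beta-lactamase read at 405 nm excitation.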
# [8] = molecular target: Glucocorticoid receptor (Homo sapiens) (UniProt P04150); test: GR-GFP Redistribution (AID 450;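 active = compounds whose dose series gives a full or clear partial fitted curve of increased nuclear translocation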; also: potency is read from the fitted curve at half-maximal effect); settings: U2OS GR-GFP nuclear translocation, laser cytometry, 2 h
# [9] = molecular target: Glucocorticoid receptor (Homo sapiens) (UniProt P04150); test: GR-EFC Redistribution (AID 451; calls by dose curve; also: potency is read from the fitted curve at half-maximal effect); settings: CHO-K1 GR-EFC translocation, beta-gal luminescence, 2 h
# Outline: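 CHO-K1 cells expressing nuclear EA and GR-ED fragments of b-gal; compounds titrated up to 46 uM final, 2 h at 37 C. GR nuclear translocation read as complemented b-gal luminescence after 1 h RT detection.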
# [10] = molecular target: Mitogen-activated protein kinase 10 (Mus musculus) (UniProt Q61831); test: JNK3 AlphaScreen Assay (AID 530; active = well fitted curve in either direction with a large enough effect, not every such curve was filed as active;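 also: kinase came from lysate of stimulated human HepG2 cells; signal reports phosphorylation of biotinylated GST-cJun 1-79 at Ser73 with 10 µM ATP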)
# Outline: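 qHTS format: compounds tested as titrations against IL-1beta/TNF-alpha-activated HepG2 lysate JNK3 with biotin-GST-cJun substrate and 10 uM ATP at room temperature. Loss of anti-phospho-cJun AlphaScreen signal indicates inhibition.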
# [11] = molecular target: 3',5'-cyclic-AMP phosphodiesterase 4B (Homo sapiens) (UniProt Q07343); test: qHTS Assay for Inhibitors of PDE-IV (AID 607; active = well fitted activation curve with a large enough effect in the main read-out, with a control signal flat, not every such curve was filed as active)
# Outline: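 The readout is membrane depolarisation from a cAMP-sensing CNG channel, detected with a potential dye at ex 535/em 590. Cells were HEK293-derived (endogenous PDE-IV) at 1000 cells/well, titrated up to 22.9 uM final.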
# [12] = molecular target: Guanine nucleotide-binding protein G(i) subunit alpha-1 (Homo sapiens) (UniProt P63096); test: qHTS Assay for Inhibitors of RGS12 GoLoco Motif Activity (Green Fluorophore) (AID 879);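 also: negative values mean loss of peptide binding seen as reduced polarization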
# Outline: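 Fluorescence polarization assay: 50 nM Gαi1 with 10 nM FITC-labeled RGS12 GoLoco peptide in 10 mM Tris pH 7.5, 150 mM NaCl, 0.1 mM GDP, 0.05% NP40, 10 min at room temperature with compound.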
# [13] = Confirmation and Secondary Assay for Modulators of Hemoglobin Beta Chain Splicing at IVS2 654 locus (AID 910);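 also: HeLa cells stably carrying EGFP split by mutant beta-globin IVS2-654 intron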
# Outline: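 HeLa cells stably expressing EGFP interrupted by β-globin IVS2-654 intron, seeded overnight in Opti-MEM/2% FCS, then treated 2 days at 37 °C. Restored splicing read as total peak GFP intensity per well by laser scanning cytometry (488 nm excitation, 500–520 nm emission); 500 nM antisense PNA as control.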
# [14] = Confirmation and Secondary Assay for Modulators of Hemoglobin Beta Chain Splicing at IVS2 705 locus (AID 930);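 also: HeLa cells stably expressing the EGFP-705 splicing reporter; GFP fluorescence per well restored by corrected splicing of the IVS2-705 intron in EGFP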
# Outline: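 HeLa cells stably carrying EGFP interrupted by mutant beta-globin intron 2 (IVS2-705) treated 2 days at 37C with compound; 500 nM antisense PNA as control. Correct splicing read as total peak GFP intensity per well by laser-scanning cytometry.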
# [15] = molecular target: alpha-glucosidase (Oryza sativa, rice) (UniProt Q653V4); test: Counterscreen for Glucocerebrosidase Inhibitors: qHTS Assay for Rice alpha-Glucosidase at pH 5.0 (AID 997)
# Outline: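 Rice alpha-glucosidase (4 nM final) with 400 uM 4-methylumbelliferyl-alpha-D-glucopyranoside in citrate buffer pH 5.0, 20 min at room temperature, stopped at pH 10; fluorescence 365/440 nm, compounds 0.7 nM–77 uM, AC50 from Hill fits.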
# [16] = qHTS Assay for Lipid Storage Modulators (AID 1519; calls by dose curve); settings: Drosophila S3 cells, BODIPY lipid droplet/cell ratio, laser cytometry, cells loaded with oleic acid
# Outline: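 Cells seeded at 5,000 per well were treated with compounds over a concentration series and loaded with oleic acid (400 uM, as added). Lipid droplet fluorescence (488 nm excitation, 500-530 nm channel) was read by laser-scanning cytometry and normalized to 20 uM Triacsin C.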
# [17] = molecular target: DNA dC->dU-editing enzyme APOBEC-3G (Homo sapiens) (UniProt Q9HC16); test: qHTS for inhibitors of Vif-A3G interactions: Validation (AID 588379)
# Outline: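 HeLa cells stably expressing Vif and A3G-eYFP, 700 cells/well, incubated overnight at 37 deg C, then exposed to compound overnight at 37 deg C. Inhibition of Vif-mediated degradation read as increased yellow fluorescence (Ex 488/Em 500-530) by laser-scanning cytometry.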
# [18] = molecular target: Cytochrome P450 1A2 (Homo sapiens) (UniProt P05177); test: p450-cyp1a2 (AID 410; calls by dose curve; also: potency is read from the fitted curve at half-maximal effect)
# Outline: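 Inhibition was calculated relative to 57 uM furafylline (full inhibition). The reaction used human CYP1A2 at 20nM with Luciferin-ME at its Km, 100uM, driven by an NADPH-regenerating system for 60 min at room temperature.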
# [19] = molecular target: Cytochrome P450 3A4 (Homo sapiens) (UniProt P08684); test: qHTS Assay for Activators of Cytochrome P450 3A4 (AID 885); also: nearly all actives have a fitted effect of over 65% in size
# Outline: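 Steps: enzyme/substrate mix dispensed; compound added, 10 min RT; NADPH regeneration solution added, 60 min RT; luciferin detection buffer stops reaction; 20 min later luminescence measured.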
# [20] = molecular target: Alpha-galactosidase A (Homo sapiens) (UniProt P06280); test: Counterscreen for Glucocerebrosidase Inhibitors: qHTS Assay for Human alpha-Galactosidase at pH 4.5 (AID 992)
# Outline: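 Concentration-response curves (0.7 nM to 77 uM final) were modeled with the Hill equation to give AC50. Reactions: 2 nM enzyme, 80 uM fluorogenic alpha-galactoside, pH 4.5 citric acid buffer, 20 min, room temperature.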
# [21] = molecular target: Ubiquitin carboxyl-terminal hydrolase 1 (Homo sapiens) (UniProt O94782); test: Inhibitors of USP1/UAF1: Pilot qHTS (AID 504865);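 also: rhodamine fluorescence freed from ubiquitin-rhodamine substrate followed over time; top concentration of the series differs between compounds; nearly all actives have a fitted effect of over 35% in size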
# Outline: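 USP1/UAF1 complex (1nM) preincubated with compound 15 min at room temperature, then Ub-Rho substrate (150nM final) added. Fluorescence read kinetically at 480/540 nm, 6 reads every 60 seconds. Buffer: 50mM HEPES pH 7.8, 0.5mM EDTA, 0.1 mg/ml BSA, 1mM TCEP, 0.01% Tween-20.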
# [22] = qHTS for Inhibitors of Plasmodium falciparum (DD2) proliferation (AID 504314); also: potency is read from the fitted curve at half-maximal effect;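 as to activity, negative = inhibition: parasite DNA measured by SYBR Green fluorescence after red cell lysis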
# Outline: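 Quantitative HTS growth inhibition: SYBR Green I binding to parasite DNA after 72 h drug exposure of infected erythrocytes (0.3% parasitemia, 2.5% hematocrit). Signals normalized per plate to inhibitor and vehicle wells.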
# [23] = qHTS for Inhibitors of Plasmodium falciparum (GB4) proliferation (AID 504315); also: nearly all actives have a fitted effect of over 50% in size; also: potency is read from the fitted curve at half-maximal effect
# Outline: (§1)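 Erythrocytes infected with P. falciparum line (0.3% parasitemia, 2.5% hematocrit final) incubated with compounds 72 h at 37 °C, 5% CO2; SYBR Green lysis buffer added, fluorescence read next day. Normalized to 0.29 uM artemisinin and DMSO.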
# [24] = qHTS for Inhibitors of Plasmodium falciparum (7G8) proliferation (AID 504316); also: nearly all actives have a fitted effect of over 65% in size; also: potency is read from the fitted curve at half-maximal effect
# Outline: as §1
# [25] = qHTS for Inhibitors of Plasmodium falciparum (HB3) proliferation (AID 504318); also: nearly all actives have a fitted effect of over 60% in size; also: potency is read from the fitted curve at half-maximal effect
# Outline: as §1
# [26] = qHTS for Inhibitors of Plasmodium falciparum (CP250) proliferation (AID 504320)
# Outline: as §1
# Sequence of DNA dC->dU-editing enzyme APOBEC-3G (Homo sapiens) (Q9HC16 whole entry, looked up): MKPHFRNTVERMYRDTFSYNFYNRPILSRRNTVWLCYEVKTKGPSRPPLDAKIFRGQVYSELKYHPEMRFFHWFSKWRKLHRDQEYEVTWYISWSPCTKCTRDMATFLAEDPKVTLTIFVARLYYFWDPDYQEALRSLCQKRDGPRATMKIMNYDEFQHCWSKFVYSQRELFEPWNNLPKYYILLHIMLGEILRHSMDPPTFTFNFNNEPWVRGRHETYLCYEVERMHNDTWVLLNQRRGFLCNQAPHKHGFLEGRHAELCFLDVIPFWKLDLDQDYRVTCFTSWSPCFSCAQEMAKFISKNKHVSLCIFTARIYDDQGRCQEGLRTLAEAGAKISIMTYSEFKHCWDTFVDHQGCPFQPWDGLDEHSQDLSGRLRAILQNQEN
# Sequence of Guanine nucleotide-binding protein G(i) subunit alpha-1 (Homo sapiens) (P63096 whole entry, looked up): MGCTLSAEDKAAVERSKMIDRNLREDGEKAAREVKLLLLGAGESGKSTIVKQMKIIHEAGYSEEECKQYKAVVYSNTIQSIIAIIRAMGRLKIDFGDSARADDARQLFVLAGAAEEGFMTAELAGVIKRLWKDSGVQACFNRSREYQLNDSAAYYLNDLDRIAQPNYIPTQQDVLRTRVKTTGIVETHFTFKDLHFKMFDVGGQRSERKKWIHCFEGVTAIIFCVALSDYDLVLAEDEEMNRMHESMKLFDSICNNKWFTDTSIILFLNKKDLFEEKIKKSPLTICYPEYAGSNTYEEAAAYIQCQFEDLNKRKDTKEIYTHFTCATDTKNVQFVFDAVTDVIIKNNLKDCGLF
# Sequence of 3',5'-cyclic-AMP phosphodiesterase 4B (Homo sapiens) (Q07343 whole entry, looked up): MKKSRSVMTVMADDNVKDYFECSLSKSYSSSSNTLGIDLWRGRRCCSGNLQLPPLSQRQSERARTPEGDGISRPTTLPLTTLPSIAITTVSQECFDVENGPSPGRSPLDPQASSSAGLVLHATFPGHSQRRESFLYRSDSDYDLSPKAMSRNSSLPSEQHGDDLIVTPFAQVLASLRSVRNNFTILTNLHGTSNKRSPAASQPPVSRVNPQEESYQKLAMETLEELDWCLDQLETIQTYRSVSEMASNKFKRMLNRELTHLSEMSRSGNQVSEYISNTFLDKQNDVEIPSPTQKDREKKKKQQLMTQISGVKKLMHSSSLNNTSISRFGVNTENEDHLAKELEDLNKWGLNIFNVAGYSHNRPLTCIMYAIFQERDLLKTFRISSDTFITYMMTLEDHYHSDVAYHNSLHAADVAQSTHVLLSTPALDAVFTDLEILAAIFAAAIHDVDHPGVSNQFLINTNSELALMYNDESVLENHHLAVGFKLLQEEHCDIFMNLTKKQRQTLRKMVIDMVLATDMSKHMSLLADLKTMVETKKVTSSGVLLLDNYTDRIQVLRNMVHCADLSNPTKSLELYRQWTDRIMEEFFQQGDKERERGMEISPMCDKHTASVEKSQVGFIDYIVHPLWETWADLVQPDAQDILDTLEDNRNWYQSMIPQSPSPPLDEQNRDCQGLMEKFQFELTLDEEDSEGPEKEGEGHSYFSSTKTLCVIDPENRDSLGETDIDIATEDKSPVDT
# Sequence of Glucocorticoid receptor (Homo sapiens) (P04150 whole entry, looked up, the tested form may be a part): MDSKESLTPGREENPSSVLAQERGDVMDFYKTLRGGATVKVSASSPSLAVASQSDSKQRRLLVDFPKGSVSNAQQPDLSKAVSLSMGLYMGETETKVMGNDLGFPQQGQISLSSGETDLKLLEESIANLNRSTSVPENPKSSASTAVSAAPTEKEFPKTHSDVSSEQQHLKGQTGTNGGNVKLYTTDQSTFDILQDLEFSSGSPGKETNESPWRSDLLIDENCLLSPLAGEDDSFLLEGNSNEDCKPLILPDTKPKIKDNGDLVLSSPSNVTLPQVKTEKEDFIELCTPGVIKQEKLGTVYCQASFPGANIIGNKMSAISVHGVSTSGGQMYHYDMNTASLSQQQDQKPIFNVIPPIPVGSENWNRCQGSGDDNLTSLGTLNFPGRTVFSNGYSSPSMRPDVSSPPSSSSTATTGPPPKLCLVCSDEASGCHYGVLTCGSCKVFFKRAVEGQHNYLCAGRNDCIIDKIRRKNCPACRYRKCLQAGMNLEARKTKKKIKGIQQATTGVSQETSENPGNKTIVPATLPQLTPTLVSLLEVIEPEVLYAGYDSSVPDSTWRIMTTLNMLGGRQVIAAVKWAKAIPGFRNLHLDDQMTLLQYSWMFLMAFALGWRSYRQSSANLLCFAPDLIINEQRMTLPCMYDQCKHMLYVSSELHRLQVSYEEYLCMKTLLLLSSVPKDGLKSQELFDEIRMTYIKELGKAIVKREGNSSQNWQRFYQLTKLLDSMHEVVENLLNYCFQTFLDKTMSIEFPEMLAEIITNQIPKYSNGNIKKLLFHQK
# Sequence of Cytochrome P450 3A4 (Homo sapiens) (P08684 whole entry, looked up): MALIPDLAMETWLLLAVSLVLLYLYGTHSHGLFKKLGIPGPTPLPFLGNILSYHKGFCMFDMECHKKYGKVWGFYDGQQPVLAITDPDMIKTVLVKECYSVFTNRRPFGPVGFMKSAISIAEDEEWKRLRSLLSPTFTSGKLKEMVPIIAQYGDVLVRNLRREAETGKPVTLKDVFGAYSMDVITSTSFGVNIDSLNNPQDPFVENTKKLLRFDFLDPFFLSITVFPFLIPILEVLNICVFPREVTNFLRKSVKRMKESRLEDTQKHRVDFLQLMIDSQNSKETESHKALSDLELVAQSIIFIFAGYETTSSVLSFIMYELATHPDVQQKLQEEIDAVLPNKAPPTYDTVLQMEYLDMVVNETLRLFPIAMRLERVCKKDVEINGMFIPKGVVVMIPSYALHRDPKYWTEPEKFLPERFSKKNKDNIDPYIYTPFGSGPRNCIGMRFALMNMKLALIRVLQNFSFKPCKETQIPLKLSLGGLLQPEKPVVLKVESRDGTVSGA
# Sequence of Cytochrome P450 1A2 (Homo sapiens) (P05177 whole entry, looked up): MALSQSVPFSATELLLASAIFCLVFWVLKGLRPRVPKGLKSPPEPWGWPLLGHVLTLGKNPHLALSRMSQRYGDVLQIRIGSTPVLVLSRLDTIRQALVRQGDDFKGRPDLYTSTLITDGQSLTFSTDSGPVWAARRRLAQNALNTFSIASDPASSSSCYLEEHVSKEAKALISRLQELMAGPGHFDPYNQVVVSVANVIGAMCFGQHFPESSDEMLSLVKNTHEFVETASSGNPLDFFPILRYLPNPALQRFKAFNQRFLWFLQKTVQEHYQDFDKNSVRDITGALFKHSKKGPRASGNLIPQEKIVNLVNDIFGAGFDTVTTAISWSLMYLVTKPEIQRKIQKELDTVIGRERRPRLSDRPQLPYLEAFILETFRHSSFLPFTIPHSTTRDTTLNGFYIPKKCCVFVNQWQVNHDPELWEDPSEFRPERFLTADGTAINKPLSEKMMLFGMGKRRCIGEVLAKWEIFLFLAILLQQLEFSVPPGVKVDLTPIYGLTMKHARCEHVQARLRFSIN
# Sequence of Ubiquitin carboxyl-terminal hydrolase 1 (Homo sapiens) (O94782 whole entry, looked up): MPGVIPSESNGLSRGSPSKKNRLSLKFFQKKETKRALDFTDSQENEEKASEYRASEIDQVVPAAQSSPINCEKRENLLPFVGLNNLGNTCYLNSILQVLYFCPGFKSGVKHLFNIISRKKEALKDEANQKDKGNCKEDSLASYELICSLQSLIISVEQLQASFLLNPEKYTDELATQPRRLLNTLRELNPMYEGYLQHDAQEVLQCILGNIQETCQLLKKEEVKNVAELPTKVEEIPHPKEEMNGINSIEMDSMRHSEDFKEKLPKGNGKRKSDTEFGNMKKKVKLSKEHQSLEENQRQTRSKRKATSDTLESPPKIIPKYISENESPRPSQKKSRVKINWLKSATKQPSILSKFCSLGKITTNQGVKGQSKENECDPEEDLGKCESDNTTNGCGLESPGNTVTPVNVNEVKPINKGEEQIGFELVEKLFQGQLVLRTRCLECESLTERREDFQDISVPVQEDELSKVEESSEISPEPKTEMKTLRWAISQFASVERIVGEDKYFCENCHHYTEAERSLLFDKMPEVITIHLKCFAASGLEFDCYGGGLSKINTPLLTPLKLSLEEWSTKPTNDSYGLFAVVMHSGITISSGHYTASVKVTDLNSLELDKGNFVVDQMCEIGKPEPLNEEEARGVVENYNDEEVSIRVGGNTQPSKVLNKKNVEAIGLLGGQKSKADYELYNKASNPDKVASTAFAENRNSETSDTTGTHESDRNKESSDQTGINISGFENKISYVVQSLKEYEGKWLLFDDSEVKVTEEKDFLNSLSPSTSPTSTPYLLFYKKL
# Sequence of Glutathione peroxidase 1 (Homo sapiens) (P07203 whole entry, looked up): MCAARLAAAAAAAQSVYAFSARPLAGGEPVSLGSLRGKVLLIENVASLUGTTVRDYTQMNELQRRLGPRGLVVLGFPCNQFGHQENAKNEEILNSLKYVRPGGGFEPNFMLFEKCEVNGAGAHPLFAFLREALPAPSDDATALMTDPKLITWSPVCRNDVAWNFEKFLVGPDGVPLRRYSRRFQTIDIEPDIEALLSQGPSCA
# Sequence of Alpha-galactosidase A (Homo sapiens) (P06280 whole entry, looked up): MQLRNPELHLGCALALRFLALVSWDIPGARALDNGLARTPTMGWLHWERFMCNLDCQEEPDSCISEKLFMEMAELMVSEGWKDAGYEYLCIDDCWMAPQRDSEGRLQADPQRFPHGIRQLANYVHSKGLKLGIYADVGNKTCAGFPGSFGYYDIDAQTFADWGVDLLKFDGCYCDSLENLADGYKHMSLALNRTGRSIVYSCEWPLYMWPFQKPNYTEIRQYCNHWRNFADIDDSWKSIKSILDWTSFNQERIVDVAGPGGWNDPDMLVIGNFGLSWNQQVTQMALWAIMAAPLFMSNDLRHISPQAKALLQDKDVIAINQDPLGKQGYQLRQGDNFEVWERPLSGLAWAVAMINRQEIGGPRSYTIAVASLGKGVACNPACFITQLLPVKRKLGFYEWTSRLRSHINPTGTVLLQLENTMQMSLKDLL
structure (smiles),measurement,setting,value
C=CCN(/C=C1\C(=O)OC(COC)C2(C)C1=C(O)C(=O)C1=C2C(OC(C)=O)CC2(C)C(=O)CCC12)CC=C (centres undefined),Potency,[1],9.2 µM (active)
same,Potency,[2],11.6 µM (active)
OC[C@H]1O[C@@H](n2cnc3c(NC4CCCC4)nc(Cl)nc32)[C@H](O)[C@@H]1O,Potency,[3],inactive
NC(N)=NCCNS(=O)(=O)c1cccc2cnccc12,Potency,[3],inactive
Cc1ccc(/C=C2/CNC/C(=C\c3ccc(C)cc3)C2=O)cc1,Potency,[3],inactive
COc1cc(/C=C\c2ccc(O)cc2)cc(OC)c1,Potency,[1],6.51 µM (active)
same,Potency,[4],inactive
CC1=C(C(=O)OC(C)C)[C@@H](c2cccc3nonc23)C([N+](=O)[O-])=C(C)N1,Potency,[3],inactive
CC(C)(C)NC[C@H](O)c1ccc(O)c(CO)c1,"activity change, negative = inhibition",[5]; at 17.2 µM (top of the series),-9.06% (inactive)
same,"activity change, negative = inhibition",[5]; at 38 µM (top of the series),-4.2% (inactive) and -6.86% (inactive)
same,"activity change, negative = inhibition",[6]; at 17.2 µM (top of the series),-10.8% (inactive)
same,"activity change, negative = inhibition",[6]; at 38 µM (top of the series),0.545% (inactive) and 8.74% (inactive)
same,"activity, negative = inhibition",[7]; at 17.2 µM (top of the series),16.1% (inactive)
same,"activity, negative = inhibition",[7]; at 38 µM (top of the series),-5.91% (inactive) and -0.604% (inactive)
same,Potency,[8],> 46 µM (inactive) and > 20.6 µM (inactive)
same,Potency,[9],> 46 µM (inactive) and > 20.6 µM (inactive)
same,Potency,[10],inactive
same,Potency,[11],inactive
same,outcome,[12],inactive
same,outcome,[13],inactive
same,outcome,[14],inactive
same,outcome,[15],inactive
same,"activity change, negative = inhibition",[16]; at 25.7 µM (top of the series),-2.46% (inactive)
same,"activity change, negative = inhibition",[16]; at 57.5 µM (top of the series),3.61% (inactive)
same,max response,[16]; measured here: cell count channel max response,-16.6%
same,max response,[16]; measured here: lipid channel max response,-19.3% and -13%
same,Potency,[17],inactive
C#C[C@]1(O)CC[C@H]2[C@H]3CCC4=Cc5oncc5C[C@]4(C)[C@@H]3CC[C@]21C,Potency,[18],12.6 µM (active)
same,Potency,[8],> 46 µM (inactive)
same,Potency,[9],> 46 µM (inactive)
same,outcome,[12],inactive
same,Potency,[19],inactive
same,outcome,[20],inactive
same,outcome,[15],inactive
same,Potency,[21],inactive
same,Potency,[17],inactive
same,Potency,[3],inactive
Cc1noc(NS(=O)(=O)c2cccc3c(N(C)C)cccc23)c1C,Potency,[18],inactive
same,Potency,[8],> 46 µM (inactive)
same,Potency,[9],> 46 µM (inactive)
same,Potency,[10],inactive
same,Potency,[11],inactive
same,Potency,[19],inactive
same,Potency,[17],inactive
same,Potency,[3],inactive
CC(C)(C)c1nc(-c2ccccc2)oc1Nc1ccc2ccccc2c1,Potency,[22],1.69 µM (active)
same,Potency,[23],1.9 µM (active)
same,Potency,[24],1.51 µM (active)
same,Potency,[25],2.94 µM (active)
COC(=O)CC=C[C@@H](C)[C@@H](C=NOC[C@@H](C)[C@H](OCc1ccccc1)C(C)C)NS(=O)(=O)c1ccc(C)cc1,Potency,[22],inactive
same,Potency,[23],inactive
same,Potency,[24],inactive
same,Potency,[25],inactive
same,Potency,[26],inactive
CC(=O)OC[C@H]1O[C@H](C#CC2=CCCCC2)C=C[C@H]1OC(C)=O,Potency,[22],inactive
same,Potency,[23],inactive
same,Potency,[24],inactive
same,Potency,[25],inactive
same,Potency,[26],inactive
CCCCc1nc2c(c3c1C[C@H](C)OC3)CN(S(=O)(=O)CCCC)CC2,Potency,[22],inactive
same,Potency,[23],inactive
same,Potency,[24],inactive
same,Potency,[25],inactive
same,Potency,[26],inactive
